Screens: PubChem, National Center for Advancing Translational Sciences (NCATS)
In the library only some 3.1% were active in any assay of this set; here they are far more common.
GLS inhibitor: blocks human kidney-isoform glutaminase activity | GLS enzymatic activity, qHTS titration | Potency, µM (top dose mostly 45.5 µM), for the others: at the top dose activity change, negative = inhibition, most hits filed as inhibitors | actives 0.21% (n = 410,000) | AID 624170; further: potency means the concentration at half of the fitted maximal effect
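Human kidney-isoform GLS in 45 mM KH2PO4 pH 8.2, 0.02% Tween-20, with compound, started with 1mM L-Glutamine (added stock). Glutamate oxidase/HRP/Amplex red coupled fluorescence read at start and after 30 min at RT.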
PLK1 PBD inh: PLK1 (human) polo-box domain binding inhibition. actives 2.8% (n = 360,000). Potency, µM, without a hit: max response, negative = inhibition, actives largely listed as inhibitors. AID 720504. P53350. Plk1 PBD binding of FITC phosphopeptide, fluorescence polarization; further: potency means the concentration at half of the fitted maximal effect; series mostly up to about 57 µM; nearly all actives have a fitted effect of over 65% in size
PI4K2A inh: inhibitors of human PI4K2A; actives 0.13% (n = 420,000); Q9BTU6; AID 1346378; purified PI4K2A, ADP-Glo luminescence, 1 h; stronger effect = lower value; activity change, negative = inhibition, % at 76.9 µM; in the data active means activity change below about -50%; inconclusive means mostly about -30% to -49%;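 further: -100% = wells without enzyme as full effect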
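Compounds are screened against recombinant PI4K2A using PI as substrate and ATP, the latter dispensed at 300 microM. Reactions run one hour at ambient temperature before ADP-Glo detection; full inhibition defined by wells lacking enzyme.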
KAT2A inh: blocks human GCN5L2 histone acetyltransferase; Potency, µM (doses to about 58.9 µM), inactives show at the top dose activity change, negative = inhibition, hits mostly inhibitors; actives 0.21% (n = 390,000); GCN5L2 HAT assay, ThioGlo1 CoA-SH fluorescence; Q92830; further: potency means the concentration at half of the fitted maximal effect
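Preincubate 20nM GCN5L2 with compound 15 min, RT → add 50uM ThioGlo1 + 75uM H3(1-25) + 70uM acetyl-CoA → read fluorescence 0 and 20 min. Primary qHTS; fluorescent artifacts likely.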
VDR inh: blocks the human vitamin D receptor; AID 504847; Potency, µM, inactives show max response, negative = inhibition, usual class: inhibitors; actives 0.93% (n = 400,000); VDR-SRC2-3 peptide fluorescence polarization, 2 h; further: potency means the concentration at half of the fitted maximal effect
Target sequence (P11473 whole entry, looked up): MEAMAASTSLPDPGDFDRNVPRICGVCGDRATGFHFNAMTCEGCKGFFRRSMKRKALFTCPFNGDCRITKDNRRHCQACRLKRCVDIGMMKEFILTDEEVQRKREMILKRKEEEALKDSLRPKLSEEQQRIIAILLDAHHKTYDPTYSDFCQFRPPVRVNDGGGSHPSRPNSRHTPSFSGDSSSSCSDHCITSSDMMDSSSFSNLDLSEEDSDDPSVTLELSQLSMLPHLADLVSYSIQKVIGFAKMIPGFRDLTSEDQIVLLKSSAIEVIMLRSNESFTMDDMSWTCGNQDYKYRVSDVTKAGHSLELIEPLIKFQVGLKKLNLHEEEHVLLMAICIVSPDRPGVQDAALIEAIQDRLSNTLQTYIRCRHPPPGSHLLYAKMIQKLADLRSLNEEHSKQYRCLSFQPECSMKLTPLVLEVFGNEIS
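Fluorescence polarization assay measuring small-molecule disruption of VDR binding to the coregulator peptide SRC2-3. Compounds were pin-transferred (23 nl) into the reagent mix and incubated 2 h at room temperature before reading.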
* hit, by the source's call; ? = inconclusive; nt = no result shown. Unless noted, the call rests on the fitted dose curve; in most records, active means well fitted curve in the direction sought with a large enough effect; inconclusive means small, poorly fitted or top-dose-only effect, or another doubt; inactive means no such curve, though single readings can be large; an effect the other way counts as inactive or inconclusive. Unless noted, on the % scale 0 is the no-effect control and ±100 the full control effect.

SMILES	GLS inhibitor	PLK1 PBD inh	PI4K2A inh	KAT2A inh	VDR inh
COc1ccc(-n2c(=O)c3c4c(sc3n(Cc3ccc(F)cc3)c2=O)CCCC4)c(OC)c1	0.4%	nt	0.5	-4.4%	-19.5%
COCC(=O)Nc1ccc(OC)c(Cl)c1	16.1%	-8.3%	-4.7	-4.4%	-9.8%
O=C(CSc1nnc(-c2ccccc2)n1-c1ccc(Cl)cc1)c1ccc(Cl)cc1	nt	nt	-3.0	nt	nt
CCCN(CC(=O)Nc1ccccc1C)C(=O)COc1c(C)cccc1C	1.9%	-0.2%	1.2	-1.0%	2.2%
Nc1nc(SCC(=O)N2CCCC2)[nH]c(=O)c1-c1ccccc1	-3.5%	6.7µM*	-2.4	-19.9%	0.2%
COc1ccc(/C=C2/C(=O)N(c3nc4ccccc4s3)N=C2CSc2ccc(Cl)cc2)cc1	-14.9%	8.44µM*	-13.4	25.1%	-2.8%
COc1ccc(NC(=O)Cn2nnc(C(=O)NCc3ccc4c(c3)OCO4)c2N)c(OC)c1	17.1%	21.2µM*	6.1	-15.6%	-28.5%
O=C1CSc2ccc(C(=O)N3CCCCC3)cc2N1	-12.2%	15µM*	-1.0	nt	nt
O=[N+]([O-])c1cc(Cl)cc(/C=N/Nc2nc3ccccc3s2)c1O	0.0%	26.7µM*	-0.1	24.4%	-20.2%
O=C(Nc1ccc(N2CCCC2)cc1)C(Cl)c1ccccc1 (centres undefined)	-19.6%	-29.0%	?	-8.7%	44.7µM*
CC(C)=NNc1nc(-c2ccccc2)c(C)s1	-5.1%	21.2µM*	-2.2	-7.3%	-16.3%
CCOc1cc(C=O)cc(N=Nc2cccc([N+](=O)[O-])c2)c1O	10.6%	-15.7%	-3.0	-4.8%	6.3%
Cc1ncc([N+](=O)[O-])n1C	nt	nt	0.7	nt	nt
COc1ccc(-n2c(COc3ccc(C)cc3)nnc2SCC(=O)c2ccc(-c3ccccc3)cc2)cc1	nt	nt	-0.1	nt	nt
CCc1nn(CC(=O)NCCOC)c(=O)c2cc3cc(F)ccc3n12	0.5%	nt	1.1	-3.8%	5.7%
C[C@@H](O)CNC(C)(C)CC(=O)N[C@@H]1CCc2ccccc2N(Cc2ccc(-c3ccccc3-c3nn[nH]n3)cc2)C1=O	nt	nt	nt	-0.4%	2.0%
COc1ccc(C(C#N)=C2C=CC(=NO)C=C2)cc1	?	26.7µM*	4.8	-10.6%	?
COc1ccc(F)cc1-c1cc(C(C)=O)c2n(c1=O)CCC2	nt	nt	-2.1	nt	nt
COc1ccc2oc(=O)cc(-c3cc4cccc(OC)c4o3)c2c1	-10.1%	-11.0%	-0.6	-5.3%	-9.8%
O=C1OC(c2ccccc2)=N/C1=C\C=C\c1ccco1	11.7%	-14.7%	-7.4	25.1µM*	-14.4%
Cc1nn(CC(O)COc2ccc3c(c2)CCC3)c(C)c1C (centres undefined)	?	3.36µM*	-0.4	-0.8%	-11.9%
C/C(=N\NC(=O)CC#N)C1COc2ccccc2O1 (centres undefined)	-3.9%	21.2µM*	20.2	0.3%	?
CC(=O)ON=C1C=CC(=C(C#N)c2ccccc2)C=C1	24.0%	2.38µM*	-11.6	nt	nt
CCCCCCCCN1C(=O)[C@@H](CC(=O)NCc2cccc(C(F)(F)F)c2)C[C@@]2(C(=O)OC)C1=C[C@H](C(C)C)O[C@@H]2C1CC1	nt	nt	-2.6	nt	nt
COc1cc(C2Nc3ccccc3C(=O)N2c2ccccc2OC)ccc1O (centres undefined)	33.5%	-7.1%	4.6	-9.3%	-6.0%
O=C(CCl)c1ccc2c(c1)CCN2C(=O)C1CCCCC1	11.8%	0.752µM*	19.4	-6.2%	44.7µM*
Cc1csc(Nc2ccccc2)n1	-18.4%	29.9µM*	-0.5	1.7%	12.3%
O=C(Nc1ccccc1C(=O)Nc1nnc(C(F)(F)F)s1)c1ccccc1Cl	24.1%	26.7µM*	6.8	-20.6%	-20.7%
